PubChem BioAssay (EPA / NIEHS)
Where a structure was tested more than once in an assay, its records may differ in their call. Active and inactive are the calls of the source. Rule for the calls: active = hit-call score of the fitted dose curve at least 0.9, where 1 is the maximum; inactive = score below 0.9.

Assays:
[1] = read-out: Basic fibroblast growth factor (bFGF), FGF2 (gene 2247); experiment: BSK_MyoF_bFGF: BioMAP Diversity Plus: MyoF Assay for Basic fibroblast growth factor (bFGF) Biomarker Activity (AID 2284246); details: primary human lung fibroblasts
Procedure, shortened: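 Human lung fibroblast cultures were dosed and measured 24 h later in 96-well format. bFGF biomarker levels quantified by ELISA, with activity fitted in the positive direction against DMSO.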

[2] = read-out: Plasminogen activator inhibitor-1 (PAI1), SERPINE1 (gene 5054); experiment: BSK_MyoF_PAI1: BioMAP Diversity Plus: MyoF Assay for Plasminogen activator inhibitor-1 (PAI1) Biomarker Activity (AID 2284256); details: primary human lung fibroblasts
Procedure, shortened: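 ELISA read-out of PAI-1 from primary human lung fibroblast cultures 24 h after dosing; gain-of-signal fit versus DMSO control.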

[3] = read-out: Interleukin-8 (IL8), CXCL8 (gene 3576); experiment: BSK_MyoF_IL8: BioMAP Diversity Plus: MyoF Assay for Interleukin-8 (IL8) Biomarker Activity (AID 2284261); details: primary human lung fibroblasts
Procedure, shortened: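 ELISA read-out of IL-8 from primary human lung fibroblasts, 24 h post-dose; positive-direction curve fitting relative to DMSO vehicle baseline.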

Decorin, DCN (gene 1634) = experiment: BSK_MyoF_Decorin: BioMAP Diversity Plus: MyoF Assay for Decorin Biomarker Activity (AID 2284265); details: primary human lung fibroblasts
Procedure, shortened: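 Human lung fibroblasts in the MyoF system were exposed to compound for 24 h, after which decorin was quantified by ELISA. Activity was fitted in the positive direction relative to DMSO negative control.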

[4] = BSK_MyoF_SRB: Viability Assessment in the BioMAP Diversity Plus: MyoF Assay (AID 2284267); details: primary human lung fibroblasts;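 note: total protein by SRB absorbance in parallel cultures as cytotoxicity measure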
Procedure, shortened: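 Human lung fibroblasts, 24 h after chemical dosing; total protein measured by 0.1% sulforhodamine B staining after 10% TCA fixation, read at 560 nm, fitted relative to DMSO baseline.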

[5] = read-out: Matrix Metallopeptidase 1 (MMP1), MMP1 (gene 4312); experiment: BSK_MyoF_MMP1: BioMAP Diversity Plus: MyoF Assay for Matrix Metallopeptidase 1 (MMP1) Biomarker Activity (AID 2284268); details: primary human lung fibroblasts
Procedure, shortened: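 ELISA readout of MMP1 in primary human lung fibroblast cultures, 24 h post-dosing. Gain of signal versus DMSO vehicle control defines activity. Parallel SRB staining (0.1% after 10% TCA fixation, 560 nm) flags overt cytotoxicity.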

[6] = read-out: TIMP metallopeptidase inhibitor 1 (TIMP1), TIMP1 (gene 7076); experiment: BSK_MyoF_TIMP1: BioMAP Diversity Plus: MyoF Assay for TIMP metallopeptidase inhibitor 1 (TIMP1) Biomarker Activity (AID 2284269); details: primary human lung fibroblasts
Procedure, shortened: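 Primary human lung fibroblasts, MyoF multiplex system; chemical exposure 24 h; TIMP-1 by ELISA; positive fitting direction vs DMSO control.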

[7] = read-out: Monokine induced gamma interferon (MIG), CXCL9 (gene 4283); experiment: BSK_KF3CT_MIG: BioMAP Diversity Plus: KF3CT Assay for Monokine induced gamma interferon (MIG) Biomarker Activity (AID 2284248); details: primary human keratinocytes with fibroblasts
Procedure, shortened: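 Human keratinocyte plus foreskin fibroblast primary co-culture dosed with test chemical for 24 h; MIG level measured by ELISA and fitted in the positive direction against DMSO as baseline.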

[8] = read-out: Plasminogen activator inhibitor-1 (PAI1), SERPINE1 (gene 5054); experiment: BSK_KF3CT_PAI1: BioMAP Diversity Plus: KF3CT Assay for Plasminogen activator inhibitor-1 (PAI1) Biomarker Activity (AID 2284252); details: primary human keratinocytes with fibroblasts
Procedure, shortened: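 Human keratinocyte/foreskin fibroblast co-culture dosed for 24 h; PAI-1 measured by ELISA, fitted in positive direction against DMSO baseline. Parallel SRB total-protein staining (0.1% SRB, 560 nm) assesses overt cytotoxicity.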

[9] = read-out: Vascular cell adhesion molecule 1 (VCAM1), VCAM1 (gene 7412); experiment: BSK_BF4T_VCAM1: BioMAP Diversity Plus: BF4T Assay for Vascular cell adhesion molecule 1 (VCAM1) Biomarker Activity (AID 2284249); details: primary human bronchial epithelial cells with fibroblasts
Procedure, shortened: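 Human bronchial epithelial cell and dermal fibroblast co-culture exposed 24 h. VCAM-1 measured by ELISA; parallel SRB total-protein staining for cytotoxicity. Fitted in positive direction relative to DMSO.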

[10] = read-out: Monocyte Chemoattractant Protein-1 (MCP1), CCL2 (gene 6347); experiment: BSK_IMphg_MCP1: BioMAP Diversity Plus: IMphg Assay for Monocyte Chemoattractant Protein-1 (MCP1) Biomarker Activity (AID 2284253); details: primary human endothelial cells with macrophages
Procedure, shortened: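 Human venular endothelial cells co-cultured with macrophages; MCP-1 measured by ELISA 24 hours post-dose and fitted against DMSO. Cytotoxicity monitored by SRB total-protein staining in parallel cultures.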

[11] = read-out: Macrophage Inflammatory Protein-1 Alpha (MIP1a), CCL3 (gene 6348); experiment: BSK_IMphg_MIP1a: BioMAP Diversity Plus: IMphg Assay for Macrophage Inflammatory Protein-1 Alpha (MIP1a) Biomarker Activity (AID 2284255); details: primary human endothelial cells with macrophages
Procedure, shortened: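 Co-culture of human venular endothelial cells and macrophages exposed to compounds for 24 h; MIP-1a measured by ELISA relative to DMSO. Cytotoxicity assessed in parallel cultures by sulforhodamine B total-protein staining at 560 nm.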

CD69, CD69 (gene 969) = experiment: BSK_IMphg_CD69: BioMAP Diversity Plus: IMphg Assay for CD69 Biomarker Activity (AID 2284257); details: primary human endothelial cells with macrophages
Procedure, shortened: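 Human venular endothelial cells co-cultured with macrophages; CD69 quantified by ELISA 24 h after compound addition. Activity fitted in the positive direction relative to DMSO baseline; cytotoxicity tracked in parallel cultures via SRB total-protein staining.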

[12] = read-out: Eotaxin 3, CCL26 (gene 10344); experiment: BSK_BF4T_Eotaxin3: BioMAP Diversity Plus: BF4T Assay for Eotaxin 3 Biomarker Activity (AID 2284258); details: primary human bronchial epithelial cells with fibroblasts
Procedure, shortened: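 Co-culture of human bronchial epithelial cells and dermal fibroblasts, exposed to chemicals for 24 h versus DMSO. Eotaxin-3 quantified by ELISA; cytotoxicity checked in parallel cultures by sulforhodamine B total-protein staining.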

[13] = read-out: Monocyte Chemoattractant Protein-1 (MCP1), CCL2 (gene 6347); experiment: BSK_BF4T_MCP1: BioMAP Diversity Plus: BF4T Assay for Monocyte Chemoattractant Protein-1 (MCP1) Biomarker Activity (AID 2284259); details: primary human bronchial epithelial cells with fibroblasts
Procedure, shortened: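 Co-culture of bronchial epithelial cells and dermal fibroblasts dosed with chemical; MCP-1 measured by ELISA 24 h later. Activity fitted in positive direction versus DMSO; cytotoxicity checked by SRB staining in parallel cultures.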

[14] = read-out: Intercellular Adhesion Molecule 1 (ICAM1), ICAM1 (gene 3383); experiment: BSK_BF4T_ICAM1: BioMAP Diversity Plus: BF4T Assay for Intercellular Adhesion Molecule 1 (ICAM1) Biomarker Activity (AID 2284260); details: primary human bronchial epithelial cells with fibroblasts
Procedure, shortened: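 Co-culture of human bronchial epithelial cells and dermal fibroblasts exposed 24 h to chemical; cell-surface ICAM-1 quantified by ELISA. Parallel SRB total-protein staining assessed cytotoxicity; activity fitted relative to DMSO.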

CD90, THY1 (gene 7070) = experiment: BSK_BF4T_CD90: BioMAP Diversity Plus: BF4T Assay for CD90 Biomarker Activity (AID 2284262); details: primary human bronchial epithelial cells with fibroblasts
Procedure, shortened: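 Co-culture of human bronchial epithelial cells and dermal fibroblasts, 24 h compound exposure. Cell-surface CD90 measured by ELISA relative to DMSO; parallel SRB total-protein staining for cytotoxicity.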

[15] = read-out: Interleukin-8 (IL8), CXCL8 (gene 3576); experiment: BSK_BF4T_IL8: BioMAP Diversity Plus: BF4T Assay for Interleukin-8 (IL8) Biomarker Activity (AID 2284263); details: primary human bronchial epithelial cells with fibroblasts
Procedure, shortened: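 Human bronchial epithelial cells with dermal fibroblasts co-culture; IL-8 measured by ELISA 24 hours after dosing, fitted vs DMSO. Cytotoxicity tracked in parallel cultures by SRB total-protein staining.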

[16] = read-out: Interleukin-1 alpha (IL1a), IL1A (gene 3552); experiment: BSK_BF4T_IL1a: BioMAP Diversity Plus: BF4T Assay for Interleukin-1 alpha (IL1a) Biomarker Activity (AID 2284264); details: primary human bronchial epithelial cells with fibroblasts
Procedure, shortened: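 Human bronchial epithelial cells co-cultured with dermal fibroblasts, dosed and read at 24 h. Secreted/surface IL-1α quantified by ELISA; gain-of-signal fitted relative to DMSO baseline. Parallel SRB total-protein staining tracked cytotoxicity.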

KRT18 (gene 3875) = experiment: BSK_BF4T_Keratin818: BioMAP Diversity Plus: BF4T Assay for Keratin 818 Biomarker Activity (AID 2284266); details: primary human bronchial epithelial cells with fibroblasts
Procedure, shortened: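 Co-culture of human bronchial epithelial cells and dermal fibroblasts, chemical exposure 24 h. Keratin 8/18 measured by ELISA; positive-direction fit vs DMSO. SRB total protein run in parallel cultures for cytotoxicity.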

Measured: AC50

CC(C)Cc1ccc(C(C)C(=O)O)cc1 (centres undefined)
inactive: [1] | [2] | [3] | Decorin, DCN (gene 1634) | [4] | [5] | [6]

O=S1(=O)CC(Cl)(Cl)C(Cl)(Cl)C1
active: [1] 2.06 µM | [2] 2.62 µM | [4] 2.14 µM | [5] 3.45 µM | [6] 3.94 µM
inactive: [3] | Decorin, DCN (gene 1634)

CC(C)(C)c1cccc(O)c1
inactive: [1] | [2] | [3] | Decorin, DCN (gene 1634) | [4] | [5] | [6]

CC(C)CCCC(C)(C)O
inactive: [7] | [8]

C=C(F)C(=O)OC(C(F)(F)F)C(F)(F)F
active: [13] 47.3 µM
inactive: [1] | [7] | [9] | [8] | [10] | [11] | [2] | CD69, CD69 (gene 969) | [12] | [13] | [14] | [3] | CD90, THY1 (gene 7070) | [15] | [16] | Decorin, DCN (gene 1634) | KRT18 (gene 3875) | [4] | [5] | [6]

CCCCCCCC1CCCC1=O (centres undefined)
inactive: [1] | [2] | [3] | Decorin, DCN (gene 1634) | [6]
active: [4] 32.4 µM | [5] 32.4 µM

CC(=O)OCC=C(C)CCC=C(C)CCC=C(C)C
inactive: [1] | [2] | [3] | Decorin, DCN (gene 1634) | [4] | [5] | [6]

CC(=O)c1ccc(C)cc1
inactive: [7] | [8]

O=C1OC2(c3ccc(O)cc3Oc3cc(O)ccc32)c2ccccc21
inactive: [1] | [2] | [3] | Decorin, DCN (gene 1634) | [4] | [5] | [6]

C=CC(=O)OCC(CO)(COC(=O)C=C)COC(=O)C=C
inactive: [5]
active: [1] 1.62 µM | [2] 2.88 µM | [3] 4.24 µM | Decorin, DCN (gene 1634) 3.97 µM | [4] 0.642 µM | [6] 2.05 µM
